In PubChem BioAssay AID1159580 (chemical genetic matrix, 2015):
Where “and” joins values, the source holds several entries; their conditions need not be identical. Identical values can stand only once. Hit rate of the full screen: of about 5,500 compounds, about 2,000 (36%) were called active. About 18% were inconclusive and are not listed. Cut-off read from the data, not from the text of the source: active = normalized growth mostly below about 0.91 (no sharp cut-off); inconclusive = no clear call, values can overlap the other calls; inactive = mostly above about 0.92. The list shows a part of the results.

Test: chemical genetic growth profiling, strain panel (AID 1159580);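 note: tested at 20 µM; growth read once vehicle control cultures reached saturation at 30 °C; 1 = growth at the plate median or of vehicle wells; lower values mean less growth of the strain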
Conditions: S. cerevisiae deletion strains, growth OD

Measured: normalized growth

CCCC1O[C@@H]2CC3C4CCC5=CC(=O)C=CC5(C)C4[C@@H](O)CC3(C)[C@]2(C(=O)CO)O1 (stereo partly specified)
inactive: locus YAL013W, strain DEP1, stronger effect = lower value 1 | locus YAL021C, strain ccr4, stronger effect = lower value 1.01 | locus YAL026C, strain drs2, stronger effect = lower value 1.01 | locus YAL030W, strain snc1, stronger effect = lower value 1.01 | locus YBL061C, strain skt5, stronger effect = lower value 1 | locus YBR009C, strain hhf1, stronger effect = lower value 0.995 | locus YBR021W, strain FUR4, stronger effect = lower value 1 | locus YBR023C, strain chs3, stronger effect = lower value 1.02 | locus YBR171W, strain sec66, stronger effect = lower value 1.01 | locus YBR229C, strain ROT2, stronger effect = lower value 1 | locus YBR231C, strain swc5, stronger effect = lower value 1 | locus YBR279W, strain paf1, stronger effect = lower value 1.01 | locus YCL011C, strain gbp2, stronger effect = lower value 0.996 | locus YCL016C, strain dcc1, stronger effect = lower value 1.01 | locus YCL029C, strain bik1, stronger effect = lower value 1.01 | locus YCL069W, strain vba3, stronger effect = lower value 1.01 | locus YCR088W, strain abp1, stronger effect = lower value 1.01 | locus YDL005C, strain med2, stronger effect = lower value 0.985 | locus YDL035C, strain GPR1, stronger effect = lower value 0.994 | locus YDL040C, strain nat1, stronger effect = lower value 1.01 | locus YDL074C, strain BRE1, stronger effect = lower value 1 | locus YDL101C, strain DUN1, stronger effect = lower value 1.01 | locus YDL134C, strain PPH21, stronger effect = lower value 1 | locus YDL185W, strain tfp1, stronger effect = lower value 1.01 | locus YDL192W, strain arf1, stronger effect = lower value 1.02 | locus YDR001C, strain nth1, stronger effect = lower value 0.993 | locus YDR069C, strain doa4, stronger effect = lower value 1 | locus YDR101C, strain arx1, stronger effect = lower value 1.01 | locus YDR137W, strain rgp1, stronger effect = lower value 0.989 | locus YDR150W, strain NUM1, stronger effect = lower value 0.997 | locus YDR159W, strain sac3, stronger effect = lower value 0.972 | locus YDR162C, strain NBP2, stronger effect = lower value 1 | locus YDR195W, strain ref2 0.971 | locus YDR297W, strain sur2, stronger effect = lower value 1.01 | locus YDR318W, strain mcm21, stronger effect = lower value 1.03 | locus YDR334W, strain swr1, stronger effect = lower value 1.03 | locus YDR335W, strain msn5, stronger effect = lower value 1.01 | locus YDR388W, stronger effect = lower value 1.02 | locus YDR392W, strain spt3, stronger effect = lower value 1.04 | locus YDR502C, strain sam2, stronger effect = lower value 1.02 | locus YEL003W, strain gim4, stronger effect = lower value 1.02 | locus YEL037C, strain rad23, stronger effect = lower value 0.995 | locus YEL061C, strain CIN8 (second series), stronger effect = lower value 1.02 | locus YEL061C, strain CIN8, stronger effect = lower value 1 | locus YER015W, strain faa2, stronger effect = lower value 1.01 | locus YER016W, strain bim1, stronger effect = lower value 1 | locus YER110C, stronger effect = lower value 1.02 | locus YER111C, strain swi4, stronger effect = lower value 1.02 | locus YER155C, strain BEM2 (second series), stronger effect = lower value 1.05 | locus YER155C, strain BEM2, stronger effect = lower value 0.989 | locus YER167W, strain BCK2, stronger effect = lower value 1.01 | locus YFR010W, strain ubp6, stronger effect = lower value 0.987 | locus YGL078C, strain dbp3, stronger effect = lower value 1.01 | locus YGL086W, strain mad1, stronger effect = lower value 1 | locus YGL167C, strain pmr1, stronger effect = lower value 1.01 | locus YGL173C, strain kem1, stronger effect = lower value 1 | locus YGL227W, strain vid30, stronger effect = lower value 1 | locus YGL240W, strain doc1, stronger effect = lower value 0.982 | locus YGL248W, strain PDE1, stronger effect = lower value 1.01 | locus YGL253W, strain hxk2, stronger effect = lower value 1.02 | locus YGR078C, strain PAC10, stronger effect = lower value 0.986 | locus YGR135W, strain pre9, stronger effect = lower value 0.998 | locus YGR229C, strain SMI1, stronger effect = lower value 0.992 | locus YGR252W, strain gcn5, stronger effect = lower value 1.06 | locus YHR013C, strain ard1, stronger effect = lower value 1.03 | locus YHR027C, strain rpn1, stronger effect = lower value 1.01 | locus YHR030C, strain SLT2, stronger effect = lower value 1 and 1.02 | locus YHR079C, strain IRE1 (second series), stronger effect = lower value 1.01 | locus YHR079C, strain IRE1, stronger effect = lower value 1.01 | locus YHR094C, strain hxt1, stronger effect = lower value 1.02 | locus YHR129C, strain ARP1, stronger effect = lower value 1 | locus YHR142W, strain chs7, stronger effect = lower value 1.02 | locus YHR200W, strain rpn10, stronger effect = lower value 1.03 | locus YIL066C, strain RNR3, stronger effect = lower value 1.01 | locus YIL073C, strain SPO22, stronger effect = lower value 1.07 | locus YIL125W, strain kgd1, stronger effect = lower value 0.997 | locus YIR030C, strain dcg1, stronger effect = lower value 1.02 | locus YJL092W, strain hpr5, stronger effect = lower value 1 | locus YJL095W, strain BCK1 (second series), stronger effect = lower value 1.01 | locus YJL095W, strain BCK1, stronger effect = lower value 0.994 and 1.02 | locus YJL115W, strain asf1, stronger effect = lower value 1 | locus YJL129C, strain trk1, stronger effect = lower value 0.98 | locus YJL134W, strain LCB3, stronger effect = lower value 1 | locus YJL154C, strain vps35, stronger effect = lower value 1.01 | locus YJL164C, strain tpk1, stronger effect = lower value 1 | locus YJL166W, strain qcr8, stronger effect = lower value 1.01 | locus YJL168C, strain set2, stronger effect = lower value 1.02 | locus YJL187C, strain SWE1 (second series), stronger effect = lower value 1 | locus YJL187C, strain SWE1, stronger effect = lower value 1.02 | locus YJR043C, strain POL32, stronger effect = lower value 1 | locus YJR066W, strain TOR1, stronger effect = lower value 0.978
